Data: paper PMC7862700, “An all-to-all approach to the identification of sequence-specific readers for epigenetic DNA modifications on cytosine”

Tests used:
Assay in all cases: DAPPL (digital affinity profiling via proximity ligation, sequencing); 10 mM Tris-HCl pH 7.5, 50 mM NaCl, 1 mM DTT, 4% glycerol, room temperature, 30 min; GST-TFs on glutathione beads, 16-mer random dsDNA library, 0.1% formaldehyde crosslink after washing; high values mean tight binding
Settings in all cases: protein: recombinant; tags: N-terminal GST; dsDNA, one strand shown
FEV = target: T1, FEV (Homo sapiens, UniProt Q99581 1-238)
T1 sequence: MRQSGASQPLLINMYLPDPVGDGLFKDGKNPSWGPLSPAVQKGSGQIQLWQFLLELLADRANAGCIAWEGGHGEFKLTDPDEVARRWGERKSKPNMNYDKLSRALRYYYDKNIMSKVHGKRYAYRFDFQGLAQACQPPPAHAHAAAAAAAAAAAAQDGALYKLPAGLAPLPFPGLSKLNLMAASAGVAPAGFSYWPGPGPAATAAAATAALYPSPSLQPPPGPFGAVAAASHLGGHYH
Outline: (§1)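 Yeast served to express human transcription factors as GST fusions, which were then captured on glutathione beads and labelled with DNA barcodes. Pooled with a tag-only sample, they were incubated with 200 nmole of a 16-mer random double-stranded DNA library for 30 min at room temperature in Tris/NaCl/DTT/glycerol buffer, washed, crosslinked with 0.1% formaldehyde, ligated by proximity, amplified by PCR and sequenced. Dividing each hexamer's read frequency for a factor by its frequency for the tag-only sample gives the binding signal.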

ETV5 = ETV5 (Homo sapiens, UniProt P41161 1-510)
Chain of ETV5 (P41161 whole entry): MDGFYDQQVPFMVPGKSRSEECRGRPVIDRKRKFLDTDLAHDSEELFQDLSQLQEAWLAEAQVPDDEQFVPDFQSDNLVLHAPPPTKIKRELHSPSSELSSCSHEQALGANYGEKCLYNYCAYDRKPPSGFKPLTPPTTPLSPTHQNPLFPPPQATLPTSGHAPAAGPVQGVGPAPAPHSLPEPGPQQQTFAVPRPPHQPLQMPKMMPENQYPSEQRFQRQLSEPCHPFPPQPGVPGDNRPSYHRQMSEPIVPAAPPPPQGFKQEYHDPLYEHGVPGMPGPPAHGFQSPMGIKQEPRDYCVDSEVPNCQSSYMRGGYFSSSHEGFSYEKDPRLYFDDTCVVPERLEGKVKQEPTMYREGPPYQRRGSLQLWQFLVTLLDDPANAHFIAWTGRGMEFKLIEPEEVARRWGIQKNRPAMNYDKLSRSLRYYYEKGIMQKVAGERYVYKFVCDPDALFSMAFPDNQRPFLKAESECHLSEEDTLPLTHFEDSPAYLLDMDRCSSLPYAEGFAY
Outline: as §1

SPIC = target: T2, SPIC (Homo sapiens, UniProt Q8N5J4 1-248)
T2 sequence: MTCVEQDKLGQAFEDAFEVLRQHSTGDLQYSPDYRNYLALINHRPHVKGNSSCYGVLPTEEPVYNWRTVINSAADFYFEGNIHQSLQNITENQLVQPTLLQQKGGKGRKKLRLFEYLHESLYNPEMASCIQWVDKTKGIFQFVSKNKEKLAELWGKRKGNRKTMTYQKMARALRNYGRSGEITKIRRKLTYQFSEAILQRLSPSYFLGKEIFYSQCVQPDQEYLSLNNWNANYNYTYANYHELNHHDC
Outline: as §1

ELF4 = ELF4 (Homo sapiens, UniProt Q99607 1-663)
Chain of ELF4 (Q99607 whole entry): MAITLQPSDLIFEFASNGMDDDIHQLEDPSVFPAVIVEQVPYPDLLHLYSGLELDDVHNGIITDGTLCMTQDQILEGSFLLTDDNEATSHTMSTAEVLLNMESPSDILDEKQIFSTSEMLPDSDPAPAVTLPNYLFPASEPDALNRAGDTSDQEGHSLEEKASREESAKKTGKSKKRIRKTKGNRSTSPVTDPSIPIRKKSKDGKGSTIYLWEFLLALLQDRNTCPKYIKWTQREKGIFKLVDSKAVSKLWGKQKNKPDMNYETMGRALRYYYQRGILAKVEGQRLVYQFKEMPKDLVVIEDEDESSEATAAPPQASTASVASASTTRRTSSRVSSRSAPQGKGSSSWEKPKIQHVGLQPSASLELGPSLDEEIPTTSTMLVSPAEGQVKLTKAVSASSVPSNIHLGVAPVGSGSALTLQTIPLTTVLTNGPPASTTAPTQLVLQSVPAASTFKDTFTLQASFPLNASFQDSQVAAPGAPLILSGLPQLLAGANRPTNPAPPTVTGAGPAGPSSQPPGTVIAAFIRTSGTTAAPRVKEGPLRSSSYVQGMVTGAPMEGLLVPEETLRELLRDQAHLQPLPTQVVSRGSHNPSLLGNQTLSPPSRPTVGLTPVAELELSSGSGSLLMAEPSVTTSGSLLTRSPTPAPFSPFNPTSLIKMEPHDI
Outline: as §1

ELK4 = target: T3, ELK4 (Homo sapiens, UniProt P28324-2 1-405)
T3 sequence: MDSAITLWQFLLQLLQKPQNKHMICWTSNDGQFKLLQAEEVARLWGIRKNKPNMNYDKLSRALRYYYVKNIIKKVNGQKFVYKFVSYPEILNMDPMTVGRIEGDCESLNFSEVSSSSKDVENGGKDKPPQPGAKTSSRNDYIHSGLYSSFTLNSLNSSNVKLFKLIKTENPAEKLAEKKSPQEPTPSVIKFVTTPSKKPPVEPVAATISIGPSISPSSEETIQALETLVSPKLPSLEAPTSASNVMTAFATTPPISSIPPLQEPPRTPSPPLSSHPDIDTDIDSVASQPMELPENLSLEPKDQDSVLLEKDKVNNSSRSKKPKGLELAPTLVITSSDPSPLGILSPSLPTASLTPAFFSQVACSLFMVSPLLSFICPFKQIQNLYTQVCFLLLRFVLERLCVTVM
Outline: as §1

ETV2 = target: T4, ETV2 (Homo sapiens, UniProt O00321 1-342)
T4 sequence: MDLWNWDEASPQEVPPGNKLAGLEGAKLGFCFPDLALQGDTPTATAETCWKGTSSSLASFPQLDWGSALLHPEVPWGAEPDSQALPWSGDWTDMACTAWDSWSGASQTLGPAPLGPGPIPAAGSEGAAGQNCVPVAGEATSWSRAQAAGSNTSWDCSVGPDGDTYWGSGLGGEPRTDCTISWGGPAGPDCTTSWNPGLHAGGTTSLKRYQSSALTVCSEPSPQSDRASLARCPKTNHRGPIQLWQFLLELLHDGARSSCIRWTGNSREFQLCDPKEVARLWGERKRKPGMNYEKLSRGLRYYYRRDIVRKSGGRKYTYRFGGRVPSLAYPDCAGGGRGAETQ
Outline: as §1

ELF3 = target: T5, ELF3 (Homo sapiens, UniProt P78545 1-371)
T5 sequence: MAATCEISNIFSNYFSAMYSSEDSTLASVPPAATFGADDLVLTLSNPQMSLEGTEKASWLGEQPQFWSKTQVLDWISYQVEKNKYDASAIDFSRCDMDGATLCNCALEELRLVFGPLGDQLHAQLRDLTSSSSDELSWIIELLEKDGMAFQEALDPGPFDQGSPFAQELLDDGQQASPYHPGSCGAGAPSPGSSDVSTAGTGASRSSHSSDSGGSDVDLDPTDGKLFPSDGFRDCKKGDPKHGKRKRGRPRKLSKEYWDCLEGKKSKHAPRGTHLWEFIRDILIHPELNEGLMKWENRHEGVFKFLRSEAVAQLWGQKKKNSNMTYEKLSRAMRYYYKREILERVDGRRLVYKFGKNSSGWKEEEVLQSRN
Outline: as §1

ETV1 = ETV1 (Homo sapiens, UniProt P50549 1-477)
Chain of ETV1 (P50549 whole entry): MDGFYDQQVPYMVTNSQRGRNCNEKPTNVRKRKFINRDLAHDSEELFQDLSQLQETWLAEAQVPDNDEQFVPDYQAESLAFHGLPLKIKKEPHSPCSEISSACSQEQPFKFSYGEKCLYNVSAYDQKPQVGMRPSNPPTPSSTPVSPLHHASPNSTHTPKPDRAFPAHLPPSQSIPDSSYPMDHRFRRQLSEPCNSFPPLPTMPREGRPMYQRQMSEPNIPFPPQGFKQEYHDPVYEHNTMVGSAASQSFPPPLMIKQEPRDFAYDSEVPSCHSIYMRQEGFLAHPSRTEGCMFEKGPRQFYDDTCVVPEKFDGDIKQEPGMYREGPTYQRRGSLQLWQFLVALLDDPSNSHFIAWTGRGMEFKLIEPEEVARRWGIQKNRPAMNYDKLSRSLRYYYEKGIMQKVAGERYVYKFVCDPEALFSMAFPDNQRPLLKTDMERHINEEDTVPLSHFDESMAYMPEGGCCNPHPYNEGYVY
Outline: as §1

ERF = target: T6, ERF (Homo sapiens, UniProt P50548 1-548)
T6 sequence: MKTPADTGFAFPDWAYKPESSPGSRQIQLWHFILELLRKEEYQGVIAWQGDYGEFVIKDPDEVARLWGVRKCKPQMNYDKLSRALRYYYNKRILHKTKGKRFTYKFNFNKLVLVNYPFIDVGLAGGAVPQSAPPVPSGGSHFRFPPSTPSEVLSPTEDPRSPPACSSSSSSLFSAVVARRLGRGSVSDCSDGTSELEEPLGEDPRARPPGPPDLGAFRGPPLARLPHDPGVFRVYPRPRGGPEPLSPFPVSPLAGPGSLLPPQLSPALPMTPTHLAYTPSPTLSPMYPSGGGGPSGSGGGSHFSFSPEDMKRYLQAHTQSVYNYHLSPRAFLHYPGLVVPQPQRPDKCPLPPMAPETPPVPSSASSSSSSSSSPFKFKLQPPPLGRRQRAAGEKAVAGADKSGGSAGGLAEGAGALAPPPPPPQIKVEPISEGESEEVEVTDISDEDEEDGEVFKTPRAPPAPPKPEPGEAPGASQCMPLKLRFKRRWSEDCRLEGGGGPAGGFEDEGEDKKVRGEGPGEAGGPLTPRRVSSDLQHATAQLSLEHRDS
Outline: as §1

ETS2 = target: T7, ETS2 (Homo sapiens, UniProt P15036 1-469)
T7 sequence: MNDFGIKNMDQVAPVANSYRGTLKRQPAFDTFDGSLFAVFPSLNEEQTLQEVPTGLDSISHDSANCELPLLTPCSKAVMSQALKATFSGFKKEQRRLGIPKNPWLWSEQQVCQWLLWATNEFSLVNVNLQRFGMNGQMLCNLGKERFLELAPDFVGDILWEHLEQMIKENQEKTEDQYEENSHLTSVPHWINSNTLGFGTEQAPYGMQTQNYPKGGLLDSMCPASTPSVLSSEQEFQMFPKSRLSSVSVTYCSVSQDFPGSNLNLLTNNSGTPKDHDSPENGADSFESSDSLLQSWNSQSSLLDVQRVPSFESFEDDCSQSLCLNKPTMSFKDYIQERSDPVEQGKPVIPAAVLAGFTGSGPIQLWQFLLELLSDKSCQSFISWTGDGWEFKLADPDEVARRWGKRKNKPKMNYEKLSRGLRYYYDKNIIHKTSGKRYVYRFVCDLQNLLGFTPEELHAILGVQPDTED
Outline: as §1

SPDEF = target: T8, SPDEF (Homo sapiens, UniProt O95238 1-335)
T8 sequence: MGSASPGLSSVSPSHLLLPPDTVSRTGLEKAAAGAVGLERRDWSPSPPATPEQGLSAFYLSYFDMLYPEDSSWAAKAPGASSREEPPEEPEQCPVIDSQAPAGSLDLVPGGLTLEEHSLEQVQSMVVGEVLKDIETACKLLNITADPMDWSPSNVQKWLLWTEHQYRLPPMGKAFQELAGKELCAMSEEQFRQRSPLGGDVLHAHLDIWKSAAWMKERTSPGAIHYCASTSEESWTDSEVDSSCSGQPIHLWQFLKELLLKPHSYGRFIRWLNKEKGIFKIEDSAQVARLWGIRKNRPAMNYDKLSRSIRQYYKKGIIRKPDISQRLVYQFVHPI
Outline: as §1

ETV7 = target: T9, ETV7 (Homo sapiens, UniProt Q9Y603 1-341)
T9 sequence: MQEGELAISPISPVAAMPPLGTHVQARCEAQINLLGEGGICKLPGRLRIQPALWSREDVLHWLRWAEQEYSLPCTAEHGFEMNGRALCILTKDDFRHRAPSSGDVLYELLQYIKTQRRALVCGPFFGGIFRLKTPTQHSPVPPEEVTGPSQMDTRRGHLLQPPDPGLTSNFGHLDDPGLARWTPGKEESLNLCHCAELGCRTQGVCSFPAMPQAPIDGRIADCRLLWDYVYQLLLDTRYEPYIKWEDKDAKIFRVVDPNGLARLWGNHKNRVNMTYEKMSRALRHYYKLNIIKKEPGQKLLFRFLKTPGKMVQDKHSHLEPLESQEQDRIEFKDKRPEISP
Outline: as §1

ELF5 = target: T10, ELF5 (Homo sapiens, UniProt Q9UKW6-2 1-255)
T10 sequence: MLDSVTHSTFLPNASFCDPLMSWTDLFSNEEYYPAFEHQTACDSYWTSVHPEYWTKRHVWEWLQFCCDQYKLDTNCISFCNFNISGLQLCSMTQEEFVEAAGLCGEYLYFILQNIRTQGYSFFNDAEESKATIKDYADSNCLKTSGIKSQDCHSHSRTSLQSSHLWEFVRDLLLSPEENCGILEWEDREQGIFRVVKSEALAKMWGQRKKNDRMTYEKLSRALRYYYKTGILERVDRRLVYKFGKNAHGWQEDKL
Outline: as §1

ETV3 = target: T11, ETV3 (Homo sapiens, UniProt P41162-2 1-143)
T11 sequence: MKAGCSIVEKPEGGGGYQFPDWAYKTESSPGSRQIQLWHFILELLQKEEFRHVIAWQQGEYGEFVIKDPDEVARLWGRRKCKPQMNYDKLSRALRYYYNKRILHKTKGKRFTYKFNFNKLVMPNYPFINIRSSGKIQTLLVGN
Outline: as §1

ETV6 = ETV6 (Homo sapiens, UniProt P41212 1-452)
Chain of ETV6 (P41212 whole entry): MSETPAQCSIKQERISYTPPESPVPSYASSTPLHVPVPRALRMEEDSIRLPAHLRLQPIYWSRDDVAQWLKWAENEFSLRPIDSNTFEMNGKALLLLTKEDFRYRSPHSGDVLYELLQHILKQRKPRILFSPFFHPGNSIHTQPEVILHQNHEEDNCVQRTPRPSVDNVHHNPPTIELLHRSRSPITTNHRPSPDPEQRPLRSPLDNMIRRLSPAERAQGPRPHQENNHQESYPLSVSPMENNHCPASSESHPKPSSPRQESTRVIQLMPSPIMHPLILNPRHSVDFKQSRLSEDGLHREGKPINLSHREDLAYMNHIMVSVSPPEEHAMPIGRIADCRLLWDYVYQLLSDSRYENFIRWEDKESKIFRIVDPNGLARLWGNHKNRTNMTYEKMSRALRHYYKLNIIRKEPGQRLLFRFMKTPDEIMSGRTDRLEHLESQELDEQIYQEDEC
Outline: as §1

ETV3L = target: T12, ETV3L (Homo sapiens, UniProt Q6ZN32 1-361)
T12 sequence: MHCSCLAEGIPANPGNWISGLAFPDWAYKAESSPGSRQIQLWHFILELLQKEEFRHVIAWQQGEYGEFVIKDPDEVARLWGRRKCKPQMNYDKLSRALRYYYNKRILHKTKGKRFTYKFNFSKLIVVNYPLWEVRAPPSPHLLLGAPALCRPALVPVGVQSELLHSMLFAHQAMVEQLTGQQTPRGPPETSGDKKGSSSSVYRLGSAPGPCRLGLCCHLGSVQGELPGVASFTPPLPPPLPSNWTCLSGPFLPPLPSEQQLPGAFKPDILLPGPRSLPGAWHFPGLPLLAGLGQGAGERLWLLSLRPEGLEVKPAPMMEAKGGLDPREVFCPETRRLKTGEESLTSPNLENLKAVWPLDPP
Outline: as §1

CGACGT
binding signal (FEV): 1.09 fold enrichment (6-mer frequency, TF over GST control)
binding signal (ETV5): 1.12 fold enrichment (6-mer frequency, TF over GST control)
binding signal (SPIC): 1.05 fold enrichment (6-mer frequency, TF over GST control)
binding signal (ELF4): 1.21 fold enrichment (6-mer frequency, TF over GST control)
binding signal (ELK4): 1.15 fold enrichment (6-mer frequency, TF over GST control)
binding signal (ETV2): 1.49 fold enrichment (6-mer frequency, TF over GST control)
binding signal (ELF3): 1.09 fold enrichment (6-mer frequency, TF over GST control)
binding signal (ETV1): 1.05 fold enrichment (6-mer frequency, TF over GST control)
binding signal (ERF): 1.17 fold enrichment (6-mer frequency, TF over GST control)
binding signal (ETS2): 1.05 fold enrichment (6-mer frequency, TF over GST control)
binding signal (SPDEF): 1.02 fold enrichment (6-mer frequency, TF over GST control)
binding signal (ETV7): 1.2 fold enrichment (6-mer frequency, TF over GST control)
binding signal (ELF5): 1.11 fold enrichment (6-mer frequency, TF over GST control)
binding signal (ETV3): 1.09 fold enrichment (6-mer frequency, TF over GST control)
binding signal (ETV6): 1.08 fold enrichment (6-mer frequency, TF over GST control)

GTATGG
binding signal (FEV): 1.01 fold enrichment (6-mer frequency, TF over GST control)
binding signal (ETV5): 1.02 fold enrichment (6-mer frequency, TF over GST control)
binding signal (SPIC): 1.08 fold enrichment (6-mer frequency, TF over GST control)
binding signal (ELF4): 1.02 fold enrichment (6-mer frequency, TF over GST control)
binding signal (ELK4): 1.01 fold enrichment (6-mer frequency, TF over GST control)
binding signal (ETV2): 1.03 fold enrichment (6-mer frequency, TF over GST control)
binding signal (ELF3): 1.04 fold enrichment (6-mer frequency, TF over GST control)
binding signal (ETV1): 1.16 fold enrichment (6-mer frequency, TF over GST control)
binding signal (ERF): 1.25 fold enrichment (6-mer frequency, TF over GST control)
binding signal (ETV3L): 1.03 fold enrichment (6-mer frequency, TF over GST control)
binding signal (ETS2): 1.01 fold enrichment (6-mer frequency, TF over GST control)
binding signal (ETV7): 1.02 fold enrichment (6-mer frequency, TF over GST control)
binding signal (ELF5): 1.03 fold enrichment (6-mer frequency, TF over GST control)
binding signal (ETV6): 1.01 fold enrichment (6-mer frequency, TF over GST control)

GCACTG
binding signal (FEV): 1.12 fold enrichment (6-mer frequency, TF over GST control)
binding signal (ETV5): 1.05 fold enrichment (6-mer frequency, TF over GST control)
binding signal (SPIC): 1.08 fold enrichment (6-mer frequency, TF over GST control)
binding signal (ELF4): 1.07 fold enrichment (6-mer frequency, TF over GST control)
binding signal (ELK4): 1.03 fold enrichment (6-mer frequency, TF over GST control)
binding signal (ETV2): 1.22 fold enrichment (6-mer frequency, TF over GST control)
binding signal (ETV1): 1.08 fold enrichment (6-mer frequency, TF over GST control)
binding signal (ERF): 1.04 fold enrichment (6-mer frequency, TF over GST control)
binding signal (ETV3L): 1.07 fold enrichment (6-mer frequency, TF over GST control)
binding signal (ETS2): 1.07 fold enrichment (6-mer frequency, TF over GST control)
binding signal (ETV7): 1.11 fold enrichment (6-mer frequency, TF over GST control)
binding signal (ETV3): 1.12 fold enrichment (6-mer frequency, TF over GST control)
binding signal (ETV6): 1.09 fold enrichment (6-mer frequency, TF over GST control)
